Results from the supplement of paper PMC7695840.
Structures can show the parent of a compound that is named as a salt.

tested on: Staphylococcus aureus MW2 delta-mecA (mecA-); test: normalized GFP fluorescence (growth of mecA- strain) (fraction of control range); higher = more growth of mecA- strain; conditions: compound concentration: 150 uM; cefoxitin: subinhibitory; fluorescent label: GFP
Summary of the method: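 Two pre-induced S. aureus MW2 strains, one with the gene labeled by DsRed and one lacking it labeled by GFP, were mixed 1:1 in LB with a subinhibitory antibiotic dose set daily. The mix went at 5 µL/well onto 150 μM compound (1.5% DMSO) in 1536-well plates, single replicate, and grew unshaken 20 h at 37 °C, 90% humidity. DsRed (540/590) and GFP (485/520) values were scaled per plate between single-strain control medians, and plates with high untreated ratios or rows with DsRed/GFP >10 were left out.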

Row | SMILES | normalized GFP fluorescence
1 | COc1ccc([C@@H]2Sc3ccccc3N(CCN(C)C)C(=O)[C@@H]2OC(C)=O)cc1 | 0.124
2 | CCN(CC)CCNC(=O)c1cc(S(C)(=O)=O)ccc1OC | 0.437
3 | Cc1cc(NS(=O)(=O)c2ccc(N)cc2)no1 | 0.0197
4 | CN[C@@H]1[C@@H](O)[C@@H](O[C@@H]2[C@@H](O)[C@H](O[C@H]3OC(CN)=CC[C@H]3N)[C@@H](N)C[C@H]2N)OC[C@]1(C)O | 0.511
5 | Cc1cc(CC(=O)O)n(C)c1C(=O)c1ccc(Cl)cc1 | 0.288
6 | CC1(C)O[C@@H]2C[C@H]3[C@@H]4CCC5=CC(=O)C=C[C@]5(C)[C@@]4(F)[C@@H](O)C[C@]3(C)[C@]2(C(=O)CO)O1 | 0.603
7 | NCCCC[C@H](N[C@@H](CCc1ccccc1)C(=O)O)C(=O)N1CCC[C@H]1C(=O)O | 0.972
8 | CCCNC(C)C(=O)Nc1ccccc1C (centres undefined) | 0.223
9 | COc1cc(N)c(Cl)cc1C(=O)NC1CCN(CCCOc2ccc(F)cc2)CC1OC (centres undefined) | 0.458
10 | C=CC(N)CCC(=O)O (centres undefined) | 0.441
11 | COc1ccc(CN(CCN(C)C)c2ncccn2)cc1 | 0.471
12 | CC1(C)O[C@@H]2C[C@H]3[C@@H]4C[C@H](F)C5=CC(=O)C=C[C@]5(C)[C@@]4(F)[C@@H](O)C[C@]3(C)[C@]2(C(=O)CO)O1 | 0.372
13 | CC1(C)S[C@@H]2[C@H](NC(=O)[C@H](C(=O)O)c3ccsc3)C(=O)N2[C@H]1C(=O)O | 0.468
14 | CC[C@@H]([C@H](C)O)n1ncn(-c2ccc(N3CCN(c4ccc(OC[C@@H]5CO[C@@](Cn6cncn6)(c6ccc(F)cc6F)C5)cc4)CC3)cc2)c1=O [Posaconazole] | 0.833
15 | CN(C)CC(c1ccc(O)cc1)C1(O)CCCCC1 (centres undefined) | 0.107
16 | CCCCOc1ccc(CC(=O)NO)cc1 [Bufexamac] | 0.312
17 | C[N+](C)(C)CCO.[Cl-] | 0.657
18 | CNC(=C[N+](=O)[O-])NCCSCc1ccc(CN(C)C)o1 | 0.32
19 | OCc1cccnc1 | 0.896
20 | Nc1ccn([C@@H]2CS[C@H](CO)O2)c(=O)n1 | 0.367

Row | SMILES | normalized GFP fluorescence
21 | CCOc1cc([C@@H](CS(C)(=O)=O)N2C(=O)c3cccc(NC(C)=O)c3C2=O)ccc1OC | 0.254
22 | COc1ccc(CCN(C)CCCC(C#N)(c2ccc(OC)c(OC)c2)C(C)C)cc1OC (centres undefined) | 0.734
23 | CC(=O)CC(c1ccccc1)c1c(O)c2ccccc2oc1=O (centres undefined) | 0.718
24 | COc1ccccc1OCC(O)CO (centres undefined) | 0.274
25 | COc1ccc2c(c1OC)C(=O)O[C@@H]2[C@H]1c2c(cc3c(c2OC)OCO3)CCN1C | 0.473
26 | C[C@](N)(Cc1ccc(O)c(O)c1)C(=O)O | 0.258
27 | CC(COc1ccccc1)N(CCCl)Cc1ccccc1 (centres undefined) | 0.632
28 | CCOC(=O)OC(C)OC(=O)[C@@H]1N2C(=O)[C@@H](NC(=O)[C@H](N)c3ccccc3)[C@H]2SC1(C)C (some centres undefined) | 0.00819
29 | CN[C@@H]1[C@H](O)[C@H](NC)[C@H]2O[C@@]3(O)C(=O)C[C@@H](C)O[C@H]3O[C@@H]2[C@H]1O | 0.198
30 | CCCCCCc1ccc(O)cc1O | 0.0569
31 | CN(C)CCc1c[nH]c2ccc(C[C@H]3COC(=O)N3)cc12 | 0.31
32 | CCC1NC(=O)c2cc(S(N)(=O)=O)c(Cl)cc2N1 (centres undefined) | 0.601
33 | Cn1nnc2c(C(N)=O)ncn2c1=O [Temozolomide] | 0.456
34 | CCOc1ccc(Cc2cc([C@@H]3O[C@H](CO)[C@@H](O)[C@H](O)[C@H]3O)ccc2Cl)cc1 [Dapagliflozin] | 0.454
35 | O=C(CCCCCCC(=O)Nc1ccccc1)NO [Vorinostat (SAHA)] | 0.386
36 | CN(C)CC/C=C1/c2ccccc2COc2ccc(CC(=O)O)cc21 [Olopatadine hydrochloride (Opatanol)] | 0.475
37 | CC(C)(Oc1ccc(CCNC(=O)c2ccc(Cl)cc2)cc1)C(=O)O | 0.407
38 | Cc1nnc(NS(=O)(=O)c2ccc(N)cc2)s1 | 0.326
39 | C[C@H](CS)C(=O)N1CCC[C@H]1C(=O)O | 0.232
